Rows were chosen to be rich in hits. Some 21% of all compounds tested hit in one or more screens of this group.
HCMV inh: inhibitors of human cytomegalovirus. 410,000 compounds, 4.5% hits. AID 1259415. activity change, negative = inhibition, % at 57.5 µM. HFF cells, HCMV-luciferase reporter, 72 h; stronger effect = lower value; in the data active = activity change below about -60%; inconclusive = no clear call, values can overlap the other calls; inactive = above about -39%
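Screen run at 2 compound doses on HFFs infected with reporter HCMV, MOI 1 PFU/cell. Luciferase activity from cell lysates at 72 h post infection gave inhibition relative to buffer-only and Salinomycin wells.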
Shiga inhibitor: inhibitors of Shiga toxin in Vero cells; Vero cells, Shiga toxin protein synthesis inhibition reporter; inhibition, % at 38.7 µM; 290,000 compounds, 9.2% hits; in the data active = inhibition mostly above about 28%, no sharp cut-off; inactive = mostly below about 43%
Pf growth 48h: inhibits P. falciparum growth in the first generation, 48 h | P. falciparum luciferase growth in erythrocytes, 48 h | Potency, µM (series often up to 28.7 µM), most hits filed as inhibitors | 310,000 compounds, 5.9% hits | AID 504832
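Cell-based growth assay: transgenic P. falciparum expressing firefly luciferase, cultured in red cells within RPMI 1640 containing 0.5% w/v Albumax, 24 mM bicarbonate and gentamycin. A drop in luciferase activity indicates inhibition.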
Pf growth 96h: P. falciparum growth inhibition at 96 hours. P. falciparum luciferase reporter growth, 96 h. Potency, µM (doses to about 28.7 µM), actives largely listed as inhibitors. 320,000 compounds, 6.9% hits. AID 504834
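Delayed-death screen, second-generation endpoint: infected erythrocytes, 2% hematocrit, 0.05% parasitemia final; 96 hours at 37 C, 5% CO2; luciferase detection reagent; luminescence decrease equals reduced growth.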
HCV inh: HCV inhibition; Potency, µM (doses to about 41.8 µM), usual class: inhibitors; Huh7.5.1 HCVcc-Cre infection, luciferase reporter, 44 h; 340,000 compounds, 3.4% hits
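HCVcc-Cre virus at an moi near 0.5 was added right after compound to cells cultured 4 h from seeding (1,000 cells/well). Luciferase activity was determined 44 h later, 15 min after substrate addition at RT.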
CHX counter: affects cycloheximide protein synthesis inhibition readout, counter-screen | cell reporter, cycloheximide protein synthesis inhibition counterscreen | max response, % | 300,000 compounds, 12% hits | AID 2314; in the data active = max response mostly above about 13%, no sharp cut-off; inactive = mostly below about 14%; also: read at 38.3 µM for the half of the compounds with a filed dose
Of the large screens only hits and unclear results are named; the others gave an inactive call. Unless noted, calls follow the shape of the dose curve; as a rule, active = well fitted inhibition curve with a large enough effect; inconclusive = small, poorly fitted or top-dose-only effect, or another doubt; inactive = no such curve, though single readings can be large or run the other way.

COc1ccc(CN2CCNC(=O)C2CC(=O)N2CCCN(C(C)=O)CC2)cc1OC (centres undefined)	none
O=C(CN1C(=O)C2CC=C(Cl)CC2C1=O)Nc1ccc(C(=O)O)cc1 (centres undefined)	Pf growth 96h 13µM
c1ccc2c(c1)nc(NCc1ccc3c(c1)OCO3)n2CCN1CCOCC1	none
COCCNc1ncnc2nc[nH]c12	none (no result: Pf growth 96h)
COc1cccc2nc(-c3cccs3)nc(NN3C(=O)C=C(C)C3=O)c12	none (no result: HCMV inh, Pf growth 48h, Pf growth 96h, HCV inh)
CCOC(=O)Cc1csc(NC(=O)c2c(C)noc2C)n1	HCMV inh -99.2 (no result: Shiga inhibitor, Pf growth 48h, Pf growth 96h, CHX counter)
CC(C)(C)OC(=O)NCCCC[C@H](NC(=O)c1nc[nH]c1C(=O)NCc1ccc(CNC(=O)OC(C)(C)C)cc1)C(=O)OC(C)(C)C	Pf growth 48h inconclusive, Pf growth 96h 11.7µM, HCV inh inconclusive
COc1ccccc1CNC(=O)C(=O)NCC(c1cccs1)S(=O)(=O)c1ccccc1 (centres undefined)	none (no result: Shiga inhibitor, Pf growth 48h, Pf growth 96h, HCV inh, CHX counter)
COc1ccc(C(C(=O)NC2CCCCC2)N(C(=O)Cc2c[nH]c3ccccc23)c2ccccc2C)cc1OC (centres undefined)	HCMV inh inconclusive, Pf growth 48h inconclusive, Pf growth 96h 13.1µM, HCV inh inconclusive
C=CCn1c(O)c(N=NC(=O)c2ccccc2NS(=O)(=O)c2cccs2)c2ccccc21	HCMV inh -95, Pf growth 48h inconclusive, Pf growth 96h inconclusive
COc1ccc(N(Cc2cc3ccccc3[nH]c2=O)C(=O)C2CCCO2)cc1 (centres undefined)	HCMV inh -64.7, Pf growth 48h inconclusive, Pf growth 96h inconclusive
COc1ccc(NC(=O)c2c(NC(=O)CCC(=O)O)sc(-c3ccccc3)c2C)cc1	none
CCNC(=O)[C@@H]1[C@@H](CO)[C@@H]2Cn3c(cccc3=O)[C@H]1N2C(=O)Nc1cc(F)ccc1F	none (no result: Shiga inhibitor, Pf growth 48h, Pf growth 96h, HCV inh, CHX counter)
CCOC(=O)C1CCCN(C(=O)c2ccc(NC(=O)CC3SC(N4CCCC4)=NC3=O)cc2)C1 (centres undefined)	Pf growth 48h 10µM, Pf growth 96h inconclusive (no result: Shiga inhibitor, CHX counter)
O=C(NCCCN1CCOCC1)c1ccc2c(c1)N(Cc1ccc(Cl)cc1)C(=O)c1ccccc1S2=O (centres undefined)	Pf growth 48h inconclusive
O=C(COc1ccccc1Br)Nc1ccc(S(=O)(=O)N2CCCC2)cc1	Pf growth 48h 5.9µM, Pf growth 96h inconclusive (no result: Shiga inhibitor, CHX counter)
CN1C(=O)c2ccccc2N(C)C1c1cccc(O)c1 (centres undefined)	Pf growth 96h inconclusive (no result: Shiga inhibitor)
O=C(CC1Nc2c3ccccc3nc(=S)n2C1=O)NC1CCCCC1 (centres undefined)	HCMV inh -64, Pf growth 48h inconclusive, Pf growth 96h inconclusive (no result: HCV inh)
Cc1ccc(N2C(=O)c3n[nH]c(C)c3C2c2ccc(C(C)C)cc2)cc1 (centres undefined)	none (no result: Shiga inhibitor, Pf growth 48h, Pf growth 96h, HCV inh, CHX counter)
O=S(=O)(Nc1cccc(-c2cn3c(n2)SCC3)c1)c1ccccc1	none
O=C(CSc1cccc2cccnc12)Nc1ccccc1F	Pf growth 96h inconclusive, CHX counter 15.5
O=[N+]([O-])c1ccc(O)c(-c2nc(-c3ccccc3)c(-c3cccs3)[nH]2)c1	HCMV inh -102.6, Pf growth 96h inconclusive, HCV inh 6.31µM
COC(=O)c1ccc(CSc2nnc3c(n2)[nH]c2ccccc23)cc1	HCMV inh inconclusive
O=C(CCN1C(=O)C2CC=C(Cl)CC2C1=O)Nc1ccccc1O (centres undefined)	Pf growth 96h 1µM, HCV inh inconclusive
C[C@H](CO)N1C[C@H](C)[C@@H](CN(C)S(=O)(=O)c2ccc(F)cc2)Oc2c(NC(=O)Cc3ccccc3)cccc2C1=O	HCV inh inconclusive (no result: Shiga inhibitor, Pf growth 48h, Pf growth 96h, CHX counter)
CN(C)CCN(C(=O)c1ccc2ccccc2c1)c1nc2cc3c(cc2s1)OCCO3	Shiga inhibitor 82, CHX counter 39 (no result: HCV inh)
CCNc1nc(NCC)n2c(SCC(=O)Nc3ccc(F)cc3)nnc2n1	Pf growth 96h inconclusive (no result: Shiga inhibitor, CHX counter)
CCNC(=O)CN(c1ccc(C)cc1)S(=O)(=O)c1ccccc1	HCMV inh -82.8 (no result: Pf growth 48h, Pf growth 96h)
Cc1nn2c(=O)cc(COC(=O)Cc3ccccc3)nc2s1	none (no result: Shiga inhibitor, Pf growth 48h, Pf growth 96h, HCV inh, CHX counter)
CC(C)(C)OC(=O)CNC(=O)c1[nH]cnc1C(=O)N[C@@H](CCCCNC(=O)OC(C)(C)C)C(=O)OC(C)(C)C	HCMV inh inconclusive, Pf growth 48h inconclusive, Pf growth 96h inconclusive
Cc1c(NC(=O)c2cc3ccccc3o2)c(=O)n(-c2ccccc2)n1C	Pf growth 96h inconclusive
Cc1ccc(NC(=O)c2cc(=O)c3ccccc3o2)cc1S(=O)(=O)N1CCOCC1	Pf growth 48h 8.28µM, Pf growth 96h 4.65µM, HCV inh inconclusive
O=C(NNC(=S)NC(=O)c1cccc([N+](=O)[O-])c1)c1ccc(O)cc1	Shiga inhibitor 53, CHX counter 32
C=CCNC(=O)c1ccc(CN(c2ccc(OCC)cc2)S(=O)(=O)c2ccc(C)cc2)cc1	Pf growth 48h 7.38µM, HCV inh 11.2µM
O=C(Cc1cccs1)Nc1ccc(F)c(S(=O)(=O)N2CCOCC2)c1	Pf growth 48h inconclusive, Pf growth 96h 6.57µM, HCV inh inconclusive (no result: Shiga inhibitor, CHX counter)
N=c1n(CCN2CCCCC2)c2ccccc2n1CC(O)COc1ccccc1 (centres undefined)	Pf growth 48h inconclusive, HCV inh 11.2µM
C/C(=N\NC(=O)c1nnn(-c2nonc2N)c1CN(C)c1ccccc1)c1cccs1	none
COCCNC(=O)/C(C#N)=C/C=C/c1ccccc1	Pf growth 48h 13µM, Pf growth 96h inconclusive, CHX counter 17
COc1ccc(C(=O)NNC(=S)NC(=O)c2ccc(Cl)cc2)cc1	HCV inh inconclusive (no result: Shiga inhibitor, Pf growth 48h, Pf growth 96h, CHX counter)
Cc1cc(C)c2nc(NCc3ccccc3O)sc2c1	HCMV inh -65, Shiga inhibitor 114, HCV inh inconclusive, CHX counter 22
CCC1(c2ccc(Cl)cc2)NC(=S)N(c2ccc(C)c(C)c2)N1 (centres undefined)	none
CCOC(=O)N1C(=O)NC(=O)C1c1ccc(Cl)cc1 (centres undefined)	none (no result: Shiga inhibitor, Pf growth 48h, Pf growth 96h, CHX counter)
COc1ccc(S(=O)(=O)N(CC(=O)NCc2ccncc2)c2ccc(C)cc2)cc1Br	none
C/C(Cn1nnc([N+](=O)[O-])n1)=N\NC(=O)c1cccc(Cl)c1	Shiga inhibitor 43.6, Pf growth 48h inconclusive, Pf growth 96h 11.7µM, HCV inh inconclusive, CHX counter 20.2
COc1ccc(/C=C2\N=C3CCCCCN3C2=O)cc1	Shiga inhibitor 76.2, CHX counter 41.4
Cc1cccc2c1N(CCOc1ccc(C(C)(C)C)cc1)C(=O)C2=O	Pf growth 48h 10µM, HCV inh inconclusive
O=C1c2ccccc2C(=O)N1CCCc1cn(C[C@H]2CC[C@H](Cn3cc(CCCN4C(=O)c5ccccc5C4=O)nn3)O2)nn1	none (no result: Shiga inhibitor, Pf growth 48h, Pf growth 96h, CHX counter)
CCOC(=O)c1ccc(S(=O)(=O)NNc2ccc(C(F)(F)F)cn2)cc1	none (no result: Shiga inhibitor, Pf growth 48h, Pf growth 96h, CHX counter)
O=C(CCCOc1ccc(Br)cc1)Nc1nnc(C2CC2)s1	Pf growth 48h inconclusive (no result: Shiga inhibitor, CHX counter)
COc1ccc(-c2c(C)c3ccc(O)cc3oc2=O)cc1OC	none
OCC1(Cc2cccc(Cl)c2)CCCN(Cc2cnn(-c3ccccc3)c2)C1 (centres undefined)	Pf growth 48h 8.3µM, HCV inh inconclusive
Cc1ccn2c(=O)nc(SCC(=O)N3N=C(c4cccs4)CC3c3ccc(F)cc3)nc2c1 (centres undefined)	Pf growth 48h inconclusive, Pf growth 96h 4.65µM, HCV inh inconclusive (no result: Shiga inhibitor, CHX counter)
O=C(NC1CCCC1)C(c1ccc(F)cc1)N(C(=O)Cc1cccs1)c1ccc2c(c1)OCCO2 (centres undefined)	none
O=C(NNC(=O)c1cccc(S(=O)(=O)N2CCc3ccccc32)c1)c1ccccc1	HCMV inh inconclusive, HCV inh 5µM
COc1ccc(C2CC(c3cccs3)=NN2C(=O)CN2CCCCC2)cc1 (centres undefined)	Shiga inhibitor 26.0
